MARV entry inh = qHTS for inhibitors of binding or entry into cells for Marburg Virus; Marburg virus pseudotyped entry inhibition, cell reporter; 300,000 tested, 1.8% active; AID 540276, 2011; Potency, µM (highest dose often 37.8 µM), for the others: at the top dose activity change, negative = inhibition, most hits filed as inhibitors; calls by dose curve; tested in HEK293 cells; further: potency means the concentration at half of the fitted maximal effect
HCV inh = qHTS Assay for Inhibitors of Hepatitis C Virus (HCV); Huh7.5.1 HCVcc-Cre infection, luciferase reporter, 44 h; AID 651820, 2012; 340,000 tested, 3.4% active; Potency, µM (highest dose often 41.8 µM), inactives show top-dose activity change, negative = inhibition, hits mostly inhibitors; further: potency means the concentration at half of the fitted maximal effect
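Compounds are dispensed onto cells plated 4 h earlier at 1,000 per well, with HCVcc-Cre virus (about 0.5 moi) added next. Following 44 h of culture, luminescent signal is measured for 15 sec after 15 min with substrate at room temperature.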
Pf growth 96h = Primary qHTS for delayed death inhibitors of the malarial parasite plastid, 96 hour incubation; P. falciparum luciferase reporter growth, 96 h; Potency, µM (titrated, usually from 28.7 µM), inactives show at the highest dose activity change, negative = inhibition, hits mostly inhibitors; 320,000 tested, 6.9% active; AID 504834, 2011; further: potency means the concentration at half of the fitted maximal effect
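Infected RBCs, 2% Hct / 0.05% parasitemia final; luciferase-reporter P. falciparum; cpd 96 h, 37 C, 5% CO2; luciferase detection reagent; luminescence.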
Pf growth 48h = Primary qHTS for delayed death inhibitors of the malarial parasite plastid, 48 hour incubation; Potency, µM (titrated, usually from 28.7 µM), for inactives: at the highest dose activity change, negative = inhibition, usual class: inhibitors; P. falciparum luciferase growth in erythrocytes, 48 h; 310,000 tested, 5.9% active; further: potency means the concentration at half of the fitted maximal effect
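Parasite viability was followed by luminescence of a genomically integrated firefly luciferase. Cultures held 0.1% parasitemia at 2% hematocrit (final), incubated under 5% CO2 at 37 C.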
LASV entry inh = qHTS for Inhibitors of binding or entry into cells for Lassa Virus. Lassa virus pseudotype entry inhibition, cell reporter. Potency, µM (titrated, usually from 37.9 µM), inactives show at the top dose activity change, negative = inhibition, most hits filed as inhibitors. 300,000 tested, 1.2% active; calls by dose curve; tested in HEK293 cells; further: potency means the concentration at half of the fitted maximal effect; nearly all actives have a fitted effect of over 50% in size
HCMV inh = qHTS Assay for inhibitors of the human cytomegalovirus (HCMV). AID 1259415, 2018. activity change, negative = inhibition, % at 57.5 µM. 410,000 tested, 4.5% active. HFF cells, HCMV-luciferase reporter, 72 h; active compounds read low; in the data active means activity change below about -60%; inconclusive means no clear call, values can overlap the other calls; inactive means above about -39%
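HFF cells seeded 16 h at 37C, treated with compounds, infected with luciferase-reporter HCMV at MOI 1 PFU/cell; luciferase read at 72 h post infection, normalized to buffer-only and Salinomycin controls.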
An asterisk follows results filed as active; i = inactive; ? = inconclusive; · = no result given; ! = not confirmed by another sample; [ ] = dose if it differs, or a comment. Compounds with a hit are over-represented: about 14% of the library has one in this group of screens. Unless noted, the call rests on the fitted dose curve; in most records, active means well fitted inhibition curve with a large enough effect; inconclusive means small, poorly fitted or top-dose-only effect, or another doubt; inactive means no such curve, though single readings can be large or run the other way. On the % scale 0 is the no-effect control and ±100 the full control effect.

SMILES | MARV entry inh | HCV inh | Pf growth 96h | Pf growth 48h | LASV entry inh | HCMV inh
CN(CC(=O)Nc1ccccc1Br)C(=O)c1ccc(-c2ccc(Cl)cc2)o1 | ? | · | ? | ? | ? | 8.7
Cc1oc2c(cc(NS(=O)(=O)c3ccc(F)cc3)c3ccccc32)c1C(=O)O | ? | 29.4% | 7.38µM* | 3.1% | 12.3%[46.1 µM] | -15.6
CCCCN(Cc1nc2ccccc2c(=O)[nH]1)C(=O)c1nn(C)c(=O)c2ccccc12 | ? | ? | ? | -10.8% | 2.5%[46.1 µM] | -20.5
Cc1ccc(-c2csc(=Nc3ccc(F)cc3)n2Cc2ccc3c(c2)OCO3)cc1C | 14.7%[46.1 µM] | · | · | · | -1.5%[46.1 µM] | 10.1
CCn1cnc2c1c(=O)n(CC(=O)Nc1ccc(C(N)=O)cc1)c(=O)n2Cc1ccccc1 | · | 16.3% | 13.1µM* | ? | · | -19.1
N#Cc1cc(O)c(-n2nnc3ccccc32)cc1C#N | 1.6% | 18.8% | -27.3% | 22.0% | -2.9% | -24.5
O=C(COc1ccccc1[N+](=O)[O-])Nc1ccc(N2CCN(C(=O)c3cccs3)CC2)cc1 | ? | 6.31µM* | -28.9% | 10.4µM* | ? | -33.1
CCC(COC)Oc1cc(NCc2ccccc2)c2ncn(C(C)C)c2c1 (stereo not drawn) | · | 11.2µM* | ? | 4.15µM* | · | -13.2
COc1cc(NC(=O)C2=C(N3CCOCC3)/C(=C/c3ccc(Cl)cc3)CC2)cc(OC)c1OC | 15.8µM* | 17.1% | 1.3% | -10.2% | -18.1% | 45.1
Cc1nnn(C23C[C@@H]4C[C@@H](CC(C(=O)N5CCN(c6ccccc6)CC5)(C4)C2)C3)n1 | · | ? | -20.0% | -7.7% | · | -86.8*
O=C(Nc1ccc(S(=O)(=O)N2CCCCCC2)cc1)c1ccc(Br)o1 | ? | ? | 20.1% | ? | 9.2µM* | ?
CS(=O)(=O)N1CCN=C1SCc1ccc(Br)cc1 | · | 6.6% | -1.9% | -8.3% | · | ?
O=C(Cn1cncn1)N/N=C/c1cc([N+](=O)[O-])ccc1O | · | -0.5% | ? | ? | · | 18.4
O=C(Nc1ccc(Oc2ccc3nc(NC(=O)c4ccco4)[nH]c3c2)cc1)Nc1cc(C(F)(F)F)ccc1F | · | · | · | · | 7.91µM* | ·
COc1ccc(NC(C)=O)cc1S(=O)(=O)NC(C)c1ccc(-n2ccnc2)cc1 (stereo not drawn) | · | ? | -25.7% | -10.9% | · | 0.0
Cc1cccc2c1-c1sc(C(=O)Nc3cccc([N+](=O)[O-])c3C)cc1CO2 | ? | ? | 0.738µM* | -4.8% | ? | -14.3
O=C(CN(C(=O)c1nsc(Cl)c1Cl)c1ccc(F)cc1)NC1CCCC1 | ? | 6.5% | ? | 10.0% | 5.2% | 16.8
O=C(NC1CCN(Cc2ccccc2)CC1)c1ccccc1NS(=O)(=O)c1ccc(F)cc1 | -18.4% | -21.9% | · | · | -19.1% | -12.4
CC1=NN(C(N)=S)C(=O)C1N=Nc1cccc(C(=O)O)c1 (stereo not drawn) | ? | 6.9% | 124.6% | 64.4% | -3.4%[46.1 µM] | 12.7
COc1ccc(-c2nn3c(=O)cc(CN4CCN(C(=O)Nc5ccc(C)c(Cl)c5)CC4)nc3s2)cc1 | · | · | · | · | ? | 12.8
O=C(Nc1nc2ccc(Cl)cc2s1)c1ccc(N2CCCCC2)c([N+](=O)[O-])c1 | ? | -2.4% | ? | ? | ? | -66.7*
COc1cc2c(cc1OC)CN(C1CCCN(Cc3cccc(C(C)=O)c3)C1)CC2 (stereo not drawn) | · | 3.3% | · | · | · | 17.5
CCOC(=O)c1cnc(SCc2nc(N)nc(Nc3ccc(F)cc3)n2)nc1N | ? | ? | ? | -8.7% | ? | -96.5*
O=C(NCc1ccc(F)cc1)C(c1ccccc1)c1ccccc1 | · | -6.0% | ? | -29.0% | · | -10.9
CC(C)(C)C(=O)NC(=S)Nc1cc(C(=O)O)ccc1Cl | ? | 12.5% | 0.7% | 6.5% | 14.0% | -60.8*
SMILES | MARV entry inh | HCV inh | Pf growth 96h | Pf growth 48h | LASV entry inh | HCMV inh
Cc1cc(CN(C)C(=O)c2ccc3nc(Cc4ccccc4F)oc3c2)on1 | ? | ? | ? | 2.4% | ? | 8.9
Cc1ccc(-c2nnc(N3CCN(C(=O)CSc4ncn[nH]4)CC3)c3ccccc23)cc1 | -2.2% | ? | · | 10.4µM* | -3.0% | -4.6
CN=c1sc(C(=O)Nc2cccc(Cl)c2)cc(=O)n1C | ? | -8.4% | -7.0% | 14.2% | ? | -66.0*
CCOC(=O)c1ccccc1NC(=O)c1sc2nc3n(c(=O)c2c1C)CCCCC3 | · | · | · | · | -17.0%[46.1 µM] | 1.2
CCC(CO)Oc1cc(NCc2ccc(C(C)(C)C)cc2)c2ncn(C(C)C)c2c1 (stereo not drawn) | · | 7.94µM* | · | · | · | 18.2
Cn1cc(S(=O)(=O)N2CCc3ccccc32)cc1C(=O)Nc1ccc(Cl)cc1 | · | ? | 32.8% | 13.1µM* | · | -12.5
CCCCCn1c(=N)c(S(=O)(=O)c2ccc(C)cc2)cc2c(=O)n3cc(C)ccc3nc21 | 6.1%[46.1 µM] | · | · | · | -2.3%[46.1 µM] | 12.9
O=C(O)c1ccc(/C=N/Nc2ccc(F)cc2F)cc1 | 14.1µM* | 22.8% | i | i | 2.82µM* | 213.6
O=C(NCCC1CCCCN1S(=O)(=O)c1cccs1)C(=O)Nc1ccccc1F (stereo not drawn) | ? | 8.91µM* | -5.0% | 3.0% | 23.8% | -0.7
Cc1ccc(/C=C/C(=O)c2ccccc(=O)c2O)c(C)c1 | ? | ? | 9.28µM* | ? | ? | -81.9*
CC1C(=O)C(C)(C)C(=O)OC1c1ccc([N+](=O)[O-])cc1 (stereo not drawn) | · | 8.8% | 12.9% | -2.9% | · | -104.0*
CC1CCN(CC(CS(=O)(=O)c2ccc([N+](=O)[O-])cc2)N2CCC(C)CC2)CC1 (stereo not drawn) | · | 5.01µM* | ? | ? | · | -62.3*
CN(C)c1ccc(N2CN=C3SCC(=O)N3C2)cc1 | -34.4% | 0.8% | ? | 1.47µM* | -18.1% | 30.1
CCCC#Cc1ccc2c(c1)O[C@H](CN(C)C(=O)CC1CC1)[C@H](C)CN([C@@H](C)CO)S2(=O)=O | · | · | · | · | · | -28.5
CC[C@H](C)[C@H](NC(=O)OCc1ccccc1)C(=O)Nc1ccc(NC(C)=O)cc1 | 0.7%[46.1 µM] | 16.6% | -8.9% | 16.5% | -18.3%[46.1 µM] | -38.0
C(=C\c1ccc2nncn2c1)/c1ccccc1 | · | · | · | · | · | 29.7
O=[N+]([O-])c1ccc(NN=Cc2cccc([N+](=O)[O-])c2)cc1 | 2.1%[46.1 µM] | ? | · | · | -4.4%[46.1 µM] | -11.5
CC1=NN(c2ccccc2)C(=O)/C1=C\C=C1/N(C)c2ccccc2C1(C)C | 11.2µM* | ? | ? | ? | ? | -38.3
CN(C)S(=O)(=O)c1cccc(NC(=O)c2ccc(N3CCOCC3)c([N+](=O)[O-])c2)c1 | ? | ? | ? | -7.6% | ? | -70.9*
CCCN1C(=O)C[C@H](S(=O)(=O)c2ccccc2)[C@H]1c1ccccc1 | · | · | · | · | · | -14.3
COc1cccc(NC(=O)C(=O)NCCC2CCCCN2S(=O)(=O)c2ccccc2)c1 (stereo not drawn) | -25.1% | 3.98µM* | -49.9% | 43.1% | ? | 48.5
O=[N+]([O-])c1cccc(COc2ccccc2CN2CCCCC2)c1 | · | -12.2%[8.37 µM] | · | · | · | -17.8
